Measured values reported in PubChem BioAssay AID1962 (The Scripps Research Institute Molecular Screening Center, 2009).
The whole screen tested about 300,000 compounds, of which about 2,500 (0.83%) were called active.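 The calls were made as follows: active = inhibition above the mean of all tested compounds plus 3 SD, set per screening campaign (cut at about 24% in these data); inactive = the rest.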 The full list was thinned out, with actives kept by preference.

test system: tRNA 2'-phosphotransferase TPT1 (Candida albicans SC5314); test: tRNA 2'-phosphotransferase blockers, C. albicans – biochemical, fluorescence polarization, primary screen (AID 1962); conditions: recombinant caTPT1, FP RNA substrate dephosphorylation; at 5 µM; stronger effect = higher value;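 also: plate controls were DMSO alone for no effect and ferristatin control at 100 nM for full effect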

inhibition, active:
COc1ccc(C2=NN(C(=O)c3ccccc3C(=O)O)C(c3ccccc3O)C2)cc1 (stereo not drawn) 35.3%, Cc1ccc(S(=O)(=O)N(C)c2nc3ccccc3n3c(C(C)C)nnc23)cc1 49.9%, CCOc1nnc(C)c2c(C)n(-c3cccc(Cl)c3)nc12 24.6%, O=C(NNc1c2ccccc2nc2ccccc12)c1cc2ccccc2cc1O 25.8%, CCN(CC)C(=O)CSC(Nc1cccc(F)c1)=C(C#N)C#N 62.4%, CCN1/C(=C\c2ccc3ccccc3[n+]2CC)Sc2cc(C)ccc21 68.7%, Cc1ccc(N=C2NC(=O)/C(=C/C=C/c3ccco3)S2)cc1C 25.4%, COc1cc(/C=C(\C#N)c2nc3c(s2)CC(C)CC3)ccc1O (stereo not drawn) 128%, CCOc1ccc(/C=C2\SC(=S)N(NC(=O)c3ccncc3)C2=O)cc1OC 33.7%

inhibition, inactive:
Cc1cc(/C=C2/C(=N)N3C(=NC2=O)SN=C3S(C)(=O)=O)c(C)n1-c1ccccc1 4.75%, COc1cccc(-n2c(N)cc(=O)nc2SCC(=O)Nc2cc(C)on2)c1 -0.29%, Cc1ccc2cc(/C=N/NC(=O)[C@@H]3CCCN3)c(Cl)nc2c1 -2.39%, CN1CCN(Cc2nc3cc(NC(=O)COc4ccc([N+](=O)[O-])cc4)ccc3n2C)CC1 -2.77%, O=S1(=O)CCO[C@H]2Cc3ccccc3[C@H]2N1Cc1ccccc1 3.47%, CC(=O)Nc1ccc(/C=C/C(=O)c2ccccc2)cc1 15.6%, COc1cc(N=Cc2c(O)[nH]c3ccccc23)cc(OC)c1OC -0.99%, Cc1cc(Br)ccc1SCC(=O)OCC(=O)NCc1ccc2c(c1)OCO2 -0.18%, C/[N+]([O-])=C\c1ccc([N+](=O)[O-])o1 -5.74%, CN1CCN(CCC(=O)N/N=C/C=C2\N(C)c3ccccc3C2(C)C)CC1 11.7%, CCN1C(=O)/C(=c2\s/c(=C3\Sc4ccccc4N3C)c(=O)n2C)N(C)C1=S -1.53%, COc1cc(/C=N\Nc2ccc([N+](=O)[O-])cn2)ccc1OCC(=O)O 1.83%, CCN(CC)CCNc1nc(-c2ccc(OC(F)F)cc2)c(C)s1 -0.49%, CCn1cc(C(=O)NC2CCCCCC2)c(=O)c2cc(S(=O)(=O)N3CCCCC3)ccc21 -2.73%, Cc1ccc(C(=O)N2CCN(C(=O)N3CCOCC3)CC2)cc1 -1.08%, C#CCOc1ccc(/C=C2/C(=O)NN(c3ccccc3)C2=O)cc1OC 0.28%, CN(C)Cc1c(C(=O)N/N=C/c2ccccc2OCc2ccc(F)cc2)nnn1-c1nonc1N 2.3%, N#C/C(=C(/O)COc1cccc2ccccc12)c1nc2ccccc2[nH]1 14.7%, Cc1cnc(C(=O)N2CCCC(C(=O)c3ccc(C(F)(F)F)cc3)C2)cn1 (stereo not drawn) -2.98%, CC(=O)N1CCN(C(=O)c2cc(-c3ccc(C)o3)nc3ccccc23)CC1 -4.79%, O=C(c1cc(C(=O)N2CCN(c3ccc(F)cc3)CC2)cc([N+](=O)[O-])c1)N1CCN(c2ccc(F)cc2)CC1 -4.38%, COC(=O)C1=C(N)Oc2c(oc(CO)cc2=O)C1c1c(F)cccc1Cl (stereo not drawn) -1.2%, COc1ccc(N2CC(C)Cn3c2nc2c3c(=O)n(Cc3ccccc3F)c(=O)n2C)c(OC)c1 (stereo not drawn) 1.36%, COc1cc(/C=C2\C(=N)N3N=C(CC(=O)N4CCOCC4)SC3=NC2=O)cc(OC)c1OC 1.57%, CO[C@@H]1[C@@H](OC(N)=O)[C@@H](O)C(Oc2ccc3c(O)c(NC(=O)c4ccc(O)c(CC=C(C)C)c4)c(=O)oc3c2C)OC1(C)C (stereo partly drawn) -0.98%, NC(=O)c1cc2ccccc2o/c1=N/NC(=O)c1cccc(F)c1 -1.51%, CCCOc1ccc(Cc2c(O)nc(SC)[nH]c2=O)cc1C 1.03%, O=c1oc2ccccc2c(CNc2ccccc2)c1[N+](=O)[O-] -2.94%, CC(C(=O)N1CCN(c2ccccc2F)CC1)c1ccc([N+](=O)[O-])cc1 (stereo not drawn) 0.08%, O=[N+]([O-])c1ccc(N=Cc2c(O)ccc3ccccc23)cc1 3.33%, Cc1ccc(S(=O)(=O)N2[C@@H](c3cccc(Cl)c3)C(C(=O)O)=CC[C@H]2c2ccc(Cl)c(Cl)c2)cc1 0.18%, CSc1ncccc1C(=O)Nc1nc2ccc(F)cc2s1 -0.86%, CC(C)CCN1NC2(CCC(C)CC2)NC1=S (stereo not drawn) 2.43%, O=C(N/N=C/c1c[nH]c2ccccc12)c1ccccc1O -1.65%
